# Data published in PubChem BioAssay AID743326 (National Center for Advancing Translational Sciences (NCATS), 2014).
# A number with no mark means an inactive call. The source made the active and inactive calls. Calls follow the shape of the full dose curve. Square brackets hold non-standard residues; d marks the D form. Peptide text beside a SMILES is read from it. Orn = NCCC[C@H](N)C(=O)O
# Test: qHTS profiling of Chloroquine Analogs as inhibitors of Plasmodium falciparum (DD2) proliferation
# Settings: Potency: Plasmodium falciparum Dd2 proliferation inhibition; series mostly up to 28.7 µM; activity change, negative = inhibition: at the top concentration
# Text: Plasmodium falciparum is a virulent malarial parasite that kills 1-2 million people worldwide each year. Transmitted by mosquitoes, the sporozoite form of the parasite enters the blood stream to infect hepatocytes, where they become merozoites that infect red blood cells (erythrocytes). Within erythrocytes, merozoites begin a […] cycle of growth and division, after which the parasite is released to infect new red blood cells. Gametocytes, which form within erythrocytes as well, circulate in the bloodstream and are ingested by the mosquito, thereby completing the life cycle. To profile malarial isolates for differential chemical responses and to identify inhibitors of malarial growth, an assay that measures P. falciparum growth and replication within erythrocytes was employed. This assay uses a DNA binding fluorescent dye (SYBR Green) to detect parasite DNA following cell lysis. Because mature erythrocytes lack DNA, only Plasmodium-derived DNA is detected.
# The SYBR Green viability assay was adapted from a method described previously (Plouffe et al., 2008). For screening 3 ul culture medium was dispensed into 1536 well black clear bottom plates (Aurora Biotechnologies) using a Multidrop Combi (Thermo Fisher Scientific Inc.), 23 nL compounds in DMSO were added by a pin tool (Kalypsys), and 5 ul of erythrocytes infected with P. falciparum (0.3% parasitemia, 2.5% hematocrit final concentration) were added. The plates were incubated at 37 C in a humidified incubator in 5% CO2 for 72 h, and 2 ul lysis buffer (20 mM Tris HCl, 10 mM EDTA, 0.16% saponin, 1.6% triton X, 10X SYBR Green I supplied as 10,000X […] by Invitrogen) was added to each well. The plates were mixed for 25 sec with gentle shaking and incubated overnight at room temperature in the dark. The following morning, fluorescence intensity at 485(14) nm excitation and 535(25) nm emission wavelengths was measured on an EnVision (Perkin Elmer) plate reader. Plate reads were normalized relative to the control inhibitor (0.29 uM artemisinin) and vehicle (DMSO) wells present on each plate and then corrected by an algorithm using vehicle-only control plates at the beginning and end of the compound plate stack.
SMILES,"activity change, negative = inhibition",Potency
Clc1ccc(COC(Cn2ccnc2)c2ccc(Cl)cc2Cl)c(Cl)c1 (configuration not stated),-98.7% [at 14.2 µM],–
CNCCCCOc1ccccc1Cc1ccccc1,206%,–
CN(C)CC/C=C1\c2ccccc2COc2ccccc21,–,1430 nM (active)
COc1ccc2nc3cc(Cl)ccc3c(Nc3cc(CN4CCCC4)c(O)c(CN4CCCC4)c3)c2n1,-103%,–
CC1=CC(=O)c2ccccc2C1=O,-98.6%,–
COc1ccc(CCN(C)CCCC(C#N)(c2ccc(OC)c(OC)c2)C(C)C)cc1OC (configuration not stated),178%,–
CCOc1ccc(F)cc1C1(O)C(N)=Nc2ccc(Cl)cc21 (configuration not stated),–,66.8 nM (active)
O=C1C(=O)c2ccccc2C(O)=C1C1CCC(c2ccc(Cl)cc2)CC1 (configuration not stated),-99.4%,–
CSc1cccc(NC(=O)CC[C@H]2O[C@@H]3O[C@]4(C)CC[C@H]5[C@H](C)CC[C@@H]([C@@H]2C)[C@@]35OO4)c1,–,26.6 nM (active)
CN(C)c1ccc2nc3ccc(=[N+](C)C)cc-3sc2c1,–,6.9 nM (active)
C[C@@H]1Cc2c([nH]c3cc(Cl)c(F)cc23)[C@]2(N1)C(=O)Nc1ccc(Cl)cc12,-101%,–
O=C(Nc1ccc(Cl)cc1)Nc1ccc(Cl)c(Cl)c1,176%,–
Cn1cncc1[C@@](N)(c1ccc(Cl)cc1)c1ccc2c(c1)c(-c1cccc(Cl)c1)cc(=O)n2C,193%,–
NC(=NCc1ccccc1)NC(=O)c1nc(Cl)c(N)nc1N,-94.1%,–
CC(=O)N(O)CCCP(=O)(O)O,-91.8%,–
Cc1cccc(C)c1NC(=O)C(C)N (configuration not stated),-16% [at 14.2 µM],–
CC(C)C[C@@H]1NC(=O)[C@H](CCCN)NC(=O)[C@H](C(C)C)NC(=O)[C@@H]2CCCN2C(=O)[C@@H](Cc2ccccc2)NC(=O)[C@H](CC(C)C)NC(=O)[C@H](CCCN)NC(=O)[C@H](C(C)C)NC(=O)[C@@H]2CCCN2C(=O)[C@@H](Cc2ccccc2)NC1=O (cyclo(V[Orn]L[dF]PV[Orn]L[dF]P)),–,0.7 nM (active)
CNCCC(Oc1ccccc1OC)c1ccccc1 (configuration not stated),-94%,–
CCCCCCCCCCOc1cc2c(=O)c(C(=O)OCC)c[nH]c2cc1OCC,-98.2%,–

SMILES,"activity change, negative = inhibition",Potency
COc1ncnc(NS(=O)(=O)c2ccc(N)cc2)c1OC,–,1880 nM (active)
COc1cc(NC(C)CCCN)c2ncccc2c1 (configuration not stated),193% [at 14.2 µM],–
COc1cccc(CCc2ccccc2OCC(CN(C)C)OC(=O)CCC(=O)O)c1 (configuration not stated),–,943 nM (active)
CCCCN(CCCC)CC(O)c1cc(Cl)cc2c1-c1ccc(Cl)cc1C2=Cc1ccc(Cl)cc1 (configuration not stated),164%,–
Cc1cccc(C)c1OCC(N)C(C)C (configuration not stated),–,5950 nM (active)
COC(=O)C1C2CC3c4[nH]c5cc(OC)ccc5c4CCN3CC2CC(OC(=O)c2cc(OC)c(OC)c(OC)c2)C1OC (configuration not stated),196% [at 57.5 µM],–
C=CCON=C(C[C@H]1O[C@@H]2O[C@]3(C)CC[C@@H]4[C@H](C)CC[C@@H]([C@H]1C)[C@@]24OO3)[C@H]1O[C@@H]2O[C@]3(C)CC[C@H]4[C@H](C)CC[C@@H]([C@@H]1C)[C@@]24OO3,197%,–
CO[C@H]1O[C@@H]2O[C@@]3(C)CC[C@@H]4[C@@H](C)CC[C@@H]([C@H]1C)[C@@]24OO3,172%,–
O=CN(O)CCCP(=O)(O)O,-91.1%,–
CCN(CC)CCOCCOC(=O)C(CC)(CC)c1ccccc1,-57.6%,–
OB1OCc2cc(F)ccc21,5.84%,–
CCOc1ccccc1O[C@H](c1ccccc1)[C@H]1CNCCO1,201%,–
CCc1ccc(OCc2ccccc2C(=O)Nc2ccc3nc(C)cc(N)c3c2)cc1,-100%,–
Cc1oncc1C(=O)Nc1ccc(C(F)(F)F)cc1,-19.1%,–
C/C(=C\c1csc(C)n1)[C@@H]1C[C@@H]2O[C@]2(C)CCC[C@H](C)[C@H](O)[C@@H](C)C(=O)C(C)(C)[C@@H](O)CC(=O)O1,24.3%,–
CN1C[C@H](C(=O)N[C@]2(C)O[C@@]3(O)[C@@H]4CCCN4C(=O)[C@H](Cc4ccccc4)N3C2=O)C[C@@H]2c3cccc4[nH]cc(c34)C[C@H]21,180%,–
COc1cc2c(cc1C(F)(F)F)N(C(=O)Nc1cc(F)cc(-c3cccnc3)c1)CC2,177%,–
C[C@@H]1[C@@H](C(=O)C[C@H]2O[C@@H]3O[C@]4(C)CC[C@@H]5[C@H](C)CC[C@@H]([C@H]2C)[C@@]35OO4)O[C@@H]2O[C@]3(C)CC[C@H]4[C@H](C)CC[C@@H]1[C@@]24OO3,–,1.3 nM (active)
